# Test results as given in the supplement of paper PMC8728848.
# Only a selection was taken, and the strongest signals are over-represented in it overall.
# Tests used:
# Test in all cases: glycan array binding signal (z-score within array); higher = stronger binding
# Conditions in all cases: glycan notation: IUPAC condensed, linker removed
# [1] = biological target: Fuc(a1-2)Gal(b1-4)GlcNAc(b1-3)Gal(b1-4)GlcNAc(b1-2)Man(a1-3)[Fuc(a1-2)Gal(b1-4)GlcNAc(b1-3)Gal(b1-4)GlcNAc(b1-2)Man(a1-6)]Man(b1-4)GlcNAc(b1-4)GlcNAc
# How it was run: (§1)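 The Consortium for Functional Glycomics database supplied 3228 glycan arrays, of which those lacking an available protein sequence were dropped. The binding signal, a within-array Z-score, was averaged across arrays of the same protein sequence and across linkers. Negative scores can be read as non-binding.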
# [2] = biological target: Fuc(a1-2)Gal(b1-4)[Fuc(a1-3)]GlcNAc(b1-3)Gal(b1-4)[Fuc(a1-3)]GlcNAc(b1-3)Gal(b1-4)[Fuc(a1-3)]GlcNAc
# How it was run: as §1
# [3] = biological target: Fuc(a1-2)Gal(b1-4)[Fuc(a1-3)]GlcNAc(b1-3)GalNAc
# How it was run: as §1
# [4] = biological target: Fuc(a1-2)Gal6S(b1-4)Glc6S
# How it was run: as §1
# [5] = biological target: Fuc(a1-3)[Gal(b1-4)]GlcNAc(b1-6)GalNAc
# How it was run: as §1
# [6] = biological target: Gal(a1-2)Gal
# How it was run: as §1
# [7] = biological target: Gal(a1-3)Gal(b1-3)GlcNAc
# How it was run: as §1
# [8] = biological target: Gal(a1-3)Gal(b1-4)Glc
# How it was run: as §1
# [9] = biological target: Gal(a1-4)GlcNAc
# How it was run: as §1
# [10] = biological target: Gal(b1-2)Gal
# How it was run: as §1
# [11] = biological target: Gal(b1-3)Gal
# How it was run: as §1
# [12] = biological target: Gal(b1-3)GalNAc
# How it was run: as §1
# [13] = biological target: Gal(b1-3)[Fuc(a1-4)]GlcNAc(b1-6)GalNAc
# How it was run: as §1
# [14] = biological target: Gal(b1-4)GalNAc(b1-3)[Fuc(a1-2)]Gal(b1-4)GlcNAc
# How it was run: as §1
# [15] = biological target: Gal(b1-4)GlcNAc(b1-3)Gal(b1-4)GlcNAc(b1-2)Man(a1-3)[Gal(b1-4)GlcNAc(b1-3)Gal(b1-4)GlcNAc(b1-2)Man(a1-6)]Man(b1-4)GlcNAc(b1-4)GlcNAc
# How it was run: as §1
# [16] = biological target: Gal(b1-4)GlcNAc(b1-3)Gal(b1-4)GlcNAc(b1-2)Man(a1-3)[Gal(b1-4)GlcNAc(b1-3)Gal(b1-4)GlcNAc(b1-2)Man(a1-6)]Man(b1-4)GlcNAc(b1-4)[Fuc(a1-6)]GlcNAc
# How it was run: as §1
# [17] = biological target: Gal(b1-4)GlcNAc(b1-3)Gal(b1-4)GlcNAc(b1-2)[Gal(b1-4)GlcNAc(b1-3)Gal(b1-4)GlcNAc(b1-6)]Man(a1-6)[Gal(b1-4)GlcNAc(b1-3)Gal(b1-4)GlcNAc(b1-2)Man(a1-3)]Man(b1-4)GlcNAc(b1-4)[Fuc(a1-6)]GlcNAc
# How it was run: as §1
# [18] = biological target: Gal(b1-4)GlcNAc(b1-3)Gal(b1-4)GlcNAc(b1-3)Gal(b1-4)GlcNAc(b1-2)Man(a1-3)[Gal(b1-4)GlcNAc(b1-3)Gal(b1-4)GlcNAc(b1-3)Gal(b1-4)GlcNAc(b1-2)Man(a1-6)]Man(b1-4)GlcNAc(b1-4)GlcNAc
# How it was run: as §1
# [19] = biological target: Gal(b1-4)GlcNAc(b1-3)[Gal(b1-4)GlcNAc(b1-6)]Gal(b1-4)GlcNAc
# How it was run: as §1
# [20] = biological target: Gal(b1-4)GlcNAc(b1-3)[GlcNAc(b1-6)]Gal(b1-4)GlcNAc
# How it was run: as §1
# [21] = biological target: Gal(b1-4)GlcNAc6P
# How it was run: as §1
# [22] = biological target: Gal(b1-6)Gal
# How it was run: as §1
# [23] = biological target: Gal3S(b1-3)GlcNAc
# How it was run: as §1
# [24] = biological target: Gal3S(b1-4)Glc
# How it was run: as §1
# [25] = biological target: Gal3S6S(b1-4)GlcNAc6S
# How it was run: as §1
# [26] = biological target: GalNAc(b1-3)Gal
# How it was run: as §1
# [27] = biological target: GalNAc(b1-4)GlcNAc(b1-2)Man(a1-3)[GalNAc(b1-4)GlcNAc(b1-2)Man(a1-6)]Man(b1-4)GlcNAc(b1-4)GlcNAc
# How it was run: as §1
# [28] = biological target: GalNAc(b1-4)GlcNAc6S
# How it was run: as §1
# [29] = biological target: Glc(a1-6)Glc(a1-6)Glc
# How it was run: as §1
# [30] = biological target: GlcA(b1-6)Gal
# How it was run: as §1
# [31] = biological target: GlcNAc(a1-4)Gal(b1-4)GlcNAc(b1-3)Gal(b1-4)[Fuc(a1-3)]GlcNAc(b1-3)Gal(b1-4)[Fuc(a1-3)]GlcNAc
# How it was run: as §1
# [32] = biological target: GlcNAc(b1-3)Gal(b1-3)GalNAc
# How it was run: as §1
# [33] = biological target: GlcNAc(b1-3)Gal(b1-4)Glc
# How it was run: as §1
# [34] = biological target: GlcNAc(b1-3)Gal(b1-4)GlcNAc(b1-6)[Gal(b1-3)]GalNAc
# How it was run: as §1
# [35] = biological target: Kdn(a2-3)Gal(b1-3)GalNAc
# How it was run: as §1
# [36] = biological target: Man(a1-2)Man(a1-2)Man(a1-3)Man
# How it was run: as §1
# [37] = biological target: Man(a1-2)Man(a1-3)[Man(a1-2)Man(a1-6)]Man(a1-6)[Man(a1-2)Man(a1-2)Man(a1-3)]Man
# How it was run: as §1
# [38] = biological target: Man(a1-3)[Man(a1-6)]Man
# How it was run: as §1
# [39] = biological target: Man(a1-3)[Man(a1-6)]Man(a1-6)[Man(a1-2)Man(a1-3)]Man(b1-4)GlcNAc(b1-4)GlcNAc
# How it was run: as §1
# [40] = biological target: Man(a1-6)Man
# How it was run: as §1
# [41] = biological target: Neu5Ac(a2-3)Gal(b1-3)GalNAc(b1-3)Gal(a1-4)Gal(b1-4)Glc
# How it was run: as §1
# [42] = biological target: Neu5Ac(a2-3)Gal(b1-4)GlcNAc(b1-2)Man
# How it was run: as §1
# [43] = biological target: Neu5Ac(a2-3)Gal(b1-4)GlcNAc(b1-3)Gal
# How it was run: as §1
# [44] = biological target: Neu5Ac(a2-3)Gal(b1-4)GlcNAc(b1-3)Gal(b1-4)GlcNAc(b1-3)Gal(b1-4)GlcNAc
# How it was run: as §1
# [45] = biological target: Neu5Ac(a2-3)Gal(b1-4)GlcNAc(b1-3)Gal(b1-4)[Fuc(a1-3)]GlcNAc
# How it was run: as §1
# [46] = biological target: Neu5Ac(a2-3)Gal(b1-4)GlcNAc(b1-6)[Neu5Ac(a2-3)Gal(b1-3)]GalNAc
# How it was run: as §1
# [47] = biological target: Neu5Ac(a2-6)Gal(b1-3)GlcNAc(b1-3)[Gal(b1-4)GlcNAc(b1-6)]Gal(b1-4)Glc
# How it was run: as §1
# [48] = biological target: Neu5Ac(a2-6)Gal(b1-4)Glc
# How it was run: as §1
# [49] = biological target: Neu5Ac(a2-6)Gal(b1-4)GlcNAc(b1-2)Man(a1-3)[Gal(b1-4)GlcNAc(b1-2)Man(a1-6)]Man(b1-4)GlcNAc(b1-4)GlcNAc
# How it was run: as §1
# [50] = biological target: Neu5Ac(a2-6)Gal(b1-4)GlcNAc(b1-2)Man(a1-3)[Man(a1-6)]Man(b1-4)GlcNAc(b1-4)GlcNAc
# How it was run: as §1
# [51] = biological target: Neu5Ac(a2-6)Gal(b1-4)GlcNAc(b1-3)Gal(b1-4)GlcNAc(b1-3)GalNAc
# How it was run: as §1
# [52] = biological target: Neu5Ac(a2-6)Gal(b1-4)GlcNAc(b1-6)GalNAc
# How it was run: as §1
# [53] = biological target: Neu5Ac(a2-8)Neu5Ac(a2-8)Neu5Ac(a2-3)[Gal(b1-3)GalNAc(b1-4)]Gal(b1-4)Glc
# How it was run: as §1
# [54] = biological target: Neu5Ac(a2-8)Neu5Gc(a2-3)Gal(b1-4)GlcNAc
# How it was run: as §1
# [55] = biological target: Neu5Gc(a2-6)Gal(b1-4)GlcNAc
# How it was run: as §1
binder,measurement,setting,value
LngA (Escherichia coli) (protein) MLSVYNRTQKFKAEARKKIAKYHELRKQRGMSLLEVIIVLGIIGTIAAGVVILAQRAFDSRAVTDLVTNTNTVRVRMKDAYQRDGKYPDFVDPLSLTANTIKTDTSGIPAAQLVQLGKITPDEVRNNISGDFIAIGGALTSNGAQVKKGFAIELNGLSQEQCRSILGQVGNNWEYVAIGTSASGSYAMTATGVDMSVAASTTVLRSLGNNGQTTLTADKILSTCTAQVNSITLGSR,glycan array binding signal (z-score),[1],-0.248
same,glycan array binding signal (z-score),[2],-0.414
same,glycan array binding signal (z-score),[3],0.215
same,glycan array binding signal (z-score),[4],0.398
same,glycan array binding signal (z-score),[5],-0.182
same,glycan array binding signal (z-score),[6],0.247
same,glycan array binding signal (z-score),[7],2.92
same,glycan array binding signal (z-score),[8],-0.144
same,glycan array binding signal (z-score),[9],-0.206
same,glycan array binding signal (z-score),[10],2.94
same,glycan array binding signal (z-score),[11],-0.316
same,glycan array binding signal (z-score),[12],-0.143
same,glycan array binding signal (z-score),[13],-0.438
same,glycan array binding signal (z-score),[14],-0.632
same,glycan array binding signal (z-score),[15],3.2
same,glycan array binding signal (z-score),[16],-0.289
same,glycan array binding signal (z-score),[17],4.27
same,glycan array binding signal (z-score),[18],3.43
same,glycan array binding signal (z-score),[19],-0.205
same,glycan array binding signal (z-score),[20],-0.507
same,glycan array binding signal (z-score),[21],4.74
same,glycan array binding signal (z-score),[22],0.393
same,glycan array binding signal (z-score),[23],-0.1
same,glycan array binding signal (z-score),[24],4.16
same,glycan array binding signal (z-score),[25],2.24
same,glycan array binding signal (z-score),[26],0.532
same,glycan array binding signal (z-score),[27],-0.153
same,glycan array binding signal (z-score),[28],-0.467
same,glycan array binding signal (z-score),[29],0.075
same,glycan array binding signal (z-score),[30],0.408
same,glycan array binding signal (z-score),[31],0.38
same,glycan array binding signal (z-score),[32],0.147
same,glycan array binding signal (z-score),[33],-0.256
same,glycan array binding signal (z-score),[34],-0.006
same,glycan array binding signal (z-score),[35],-0.202
same,glycan array binding signal (z-score),[36],-0.556
same,glycan array binding signal (z-score),[37],-0.506
same,glycan array binding signal (z-score),[38],-0.411
same,glycan array binding signal (z-score),[39],-0.239
same,glycan array binding signal (z-score),[40],3.82
same,glycan array binding signal (z-score),[41],-0.375
same,glycan array binding signal (z-score),[42],3.6
same,glycan array binding signal (z-score),[43],-0.531
same,glycan array binding signal (z-score),[44],-0.508
same,glycan array binding signal (z-score),[45],2.73
same,glycan array binding signal (z-score),[46],-0.439
same,glycan array binding signal (z-score),[47],-0.533
same,glycan array binding signal (z-score),[48],-0.2
same,glycan array binding signal (z-score),[49],-0.321
same,glycan array binding signal (z-score),[50],-0.28
same,glycan array binding signal (z-score),[51],-0.361
same,glycan array binding signal (z-score),[52],2.77
same,glycan array binding signal (z-score),[53],-0.06
same,glycan array binding signal (z-score),[54],-0.319
same,glycan array binding signal (z-score),[55],-0.433
